NadD block = inhibitors of S. aureus NadD, primary screen, biochemical, colorimetric, uHTS. purified NadD enzyme, colorimetric absorbance read-out. actives 0.78% (n = 360,000). Nicotinate-nucleotide adenylyltransferase NadD (Staphylococcus aureus N315). inhibition, % at 20 µM; in the data active means inhibition above about 26%
FAS TE block = FAS thioesterase domain inhibitors, primary screen, biochemical, fluorescence intensity, uHTS; recombinant FAS-TE, OMFH fluorogenic substrate, fluorescence endpoint; Fatty acid synthase (Homo sapiens), P49327; actives 0.67% (n = 360,000); inhibition, % at 15 µM;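 active means compounds whose normalised, plate-corrected inhibition of enzyme fluorescence in the single-dose primary screen is 50% or more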;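 further: 0% = DMSO with enzyme and 100% = substrate without enzyme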
Mot1-301 SUMO = yeast Mot1-301 growth rescue at high temperature, primary screen, SUMOylation pathway inhibitor project, S. cerevisiae, ATP luminescence, 38.5C; S. cerevisiae Mot1-301 growth rescue; percent above DMSO median, 100 means doubled; growth rescue, % at 18.8 µM; actives 1% (n = 320,000); AID 2716, 2010;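 active means every valid replicate shows activation above 250% relative to neutral control wells; inactive means the rest, any valid replicate at or below 250%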;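 further: OY570 slx delta 5 strain wells were the positive control but not used for scaling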
ATG4B inh = ATG4B protease inhibitors, primary screen, biochemical, fluorescence, uHTS | AID 504462, 2011 | inhibition, % at 8.33 µM | ATG4B cleavage of LC3-PLA2, NBD-HPC fluorescence, 1 h | actives 0.51% (n = 340,000); in the data active means inhibition above about 40%
Calb FLC = C. albicans growth inhibition with fluconazole, primary screen, CaCi-2 strain, Alamar Blue fluorescence; C. albicans CaCi-2 (fluconazole-resistant clinical isolate) + fluconazole, 48 h; AID 1979, 2009; growth inhibition, % (test concentration not listed); actives 0.57% (n = 300,000);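 active means growth inhibition above about 58% in most replicates, limit read from the data, passing the limit was not always enough; inconclusive means exactly half the replicates above a set limit; inactive means most replicates below a set limit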;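 further: all wells also contain fluconazole at 8 µg/ml as a sub-toxic cotreatment; 0% = median of DMSO wells and 100% = median of geldanamycin control wells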
* marks the source's active call; other numbers are inactive results; ? = inconclusive; · = no result given. Rows were chosen to be rich in hits. Some 3.1% of all compounds tested hit in one or more screens of this group.

SMILES | NadD block | FAS TE block | Mot1-301 SUMO | ATG4B inh | Calb FLC
COc1ccccc1CN1C[C@@H]2C[C@@H](c3ccc(C)c(C)c3)N3CCC[C@@]23C1=O | 1 | 0 | 5 | 4 | -19
COc1ccc2[nH]c3c(c2c1)CCN1C(=O)C(CC(=O)NCCN2CCOCC2)C[C@H](C(=O)N2CCOCC2)[C@@]31CCC1CCCC1 (some centres not stated) | -8 | 44 | · | -4 | ·
CCN(C(=O)c1cnc(OC)cc1C(F)(F)F)c1ccc(Cl)cc1Cl | -1 | -4 | -10 | 4 | -5
CC(C)C(=O)NC(c1ccco1)c1ccc2cccnc2c1O (configuration not stated) | -2 | -1 | 3 | -5 | 98*
Cc1cc(O)c(/C=N/Nc2ccc(F)cc2)c(=O)o1 | -1 | -8 | 177 | 13 | 122*
CC(C)C[C@@H](CN1CCCC1CN1C(=S)NC[C@@H]1Cc1ccccc1)N1C[C@H](Cc2ccc(O)cc2)N(CC2CCCCC2)C1=S (some centres not stated) | 29 | -92 | · | · | ·
O=C(N/N=C/c1sc(N2CCOCC2)nc1-c1ccccc1)c1cccc(S(=O)(=O)N2CCOCC2)c1 | -6 | 46 | 5 | -6 | 98*
CC1(C)Cc2ccccc2C2=C(C(=O)N3CCCCCC3)C(=O)C(=O)N21 | 4 | -7 | 307* | -3 | -10
CCCCn1c(N)c(N(Cc2ccccc2OC)C(=O)CN2C(=O)NC(C)(c3ccccc3)C2=O)c(=O)[nH]c1=O (configuration not stated) | 1 | -7 | 5 | -5 | 0
O=c1/c(=C/c2ccccn2)sc2n1CN(c1ccccc1)CN=2 | 6 | 3 | 5 | 5 | -8
CN(C)CCC(C(=O)c1ccccc1)c1cccnc1 (configuration not stated) | -3 | -8 | · | -2 | ·
COc1cc([N+](=O)[O-])ccc1-c1ccc(/C=C2\C(=O)ON=C2c2ccccc2)o1 | 45* | -19 | · | 10 | ·
NS(=O)(=O)c1ccc(CCNS(=O)(=O)c2cccc(C(=O)O)c2)cc1 | -6 | -4 | 0 | -4 | 1
O=C(O)c1cnn(-c2ccccc2)c1-c1ccncc1 | -3 | -7 | 322* | -3 | 0
Cc1ccc([C@H]2C[C@H](O)[C@@H](n3cc(-c4ccc(F)cc4)nn3)CN2CC2CCCCC2)cc1 | 1 | 6 | · | · | ·
CCn1cc(CN2CCC(n3nccc3NC(=O)c3ccc(OC)cc3)CC2)cn1 | -8 | -9 | -11 | 2 | -3
CC(C)CNC(=O)C(=O)NCc1ccccn1 | 2 | -9 | 315* | -1 | 0
CCC(C)OC(=O)C[N+](C)(C)CCOC1CC2CCC1(C)C2(C)C (configuration not stated) | -9 | 2 | 4 | 4 | 87*
CC(=O)c1c(NC(=O)c2ccccc2)[nH]c(-c2ccccc2)nc1=S | -2 | -5 | -2 | 2 | -4
COc1ccc(N(C)S(=O)(=O)c2cccc(C(=O)Nc3cccc(C(=O)NC4CC4)c3)c2)cc1 | 3 | 10 | -4 | -5 | ·
O=C(C1CCN(S(=O)(=O)c2cnc[nH]2)CC1)N(CCc1ccccc1)Cc1ccccc1 | -2 | -18 | 417* | -5 | ?
COc1cc(/C=C2\SC(=O)N(c3ccc(Cl)cc3)C2=O)cc([N+](=O)[O-])c1O | 60* | 25 | · | 6 | ·
Cc1cc(/C=C2\SC(=Nc3ccccc3)NC2=O)c(C)n1-c1ccc(S(N)(=O)=O)cc1 | 46* | 7 | -3 | -4 | 2
Cc1ccc(C(=O)O)cc1-c1ccc(/C=C2\SC(=O)N(CC(=O)Nc3ccccc3)C2=O)o1 | 34* | 5 | 15 | 38 | 0
COc1ccc(NC(=O)CSc2nnc(Cn3cnc([N+](=O)[O-])n3)n2C)cc1 | -1 | -8 | 344* | 2 | 5
SMILES | NadD block | FAS TE block | Mot1-301 SUMO | ATG4B inh | Calb FLC
CCOC(=O)C1=C(COC(=O)C2CC(=O)N(c3ccc(C)cc3)C2)NC(=O)NC1C (configuration not stated) | -1 | -7 | -6 | -12 | -4
CC(/C=C/c1ccc(N(C)C)cc1)=N\N=C1\NC(=O)CC(C(=O)Nc2ccccc2)S1 (configuration not stated) | 49* | 16 | -5 | 5 | -4
CCCC(=O)NC(=S)NNC(=O)c1ccc([N+](=O)[O-])cc1 | 8 | -1 | 23 | 13 | 76*
Cc1ccc(C)c(-c2nnc(NC(=O)c3ccco3)o2)c1 | 6 | 0 | -10 | 8 | 83*
COc1ccc(O)c(C(=O)c2cnn(C(=O)c3ccc(C)cc3)c2)c1 | 10 | -3 | 23 | 0 | ·
CC(C)=CCN1CCN(Cc2cc(CC(C)C)n[nH]2)CC1CCO (configuration not stated) | -7 | -5 | -1 | -2 | ?
O=C1NC(Cc2ccc(O)cc2)c2nc3ccc(F)cc3c(=O)n2-c2cc(Cl)ccc21 (configuration not stated) | 4 | 0 | · | · | ·
O=C1/C(=C\c2cccnc2)SC(=S)N1C1CCS(=O)(=O)C1 (configuration not stated) | 1 | -6 | 10 | 2 | 91*
O=C(COC(=O)/C=C/c1cc(Br)ccc1F)NC1CC1 | 3 | -5 | 13 | -2 | ·
O=C(COc1ccccc1)Nc1ncc2c(n1)CCCC2=O | 1 | -2 | 292* | -4 | 21
O=C(COc1ccc(F)c(Cl)c1)Nc1ccc(N2CCOCC2)cc1 | 0 | 2 | 26 | 0 | ·
CCCCC1=CC2=C(c3ccco3)C(=O)C(C)(OC(=O)c3ccc(OC)cc3)C(=O)C2=CN1Cc1ccco1 (configuration not stated) | 37* | 10 | -8 | 16 | 4
COCCn1c(SCC(=O)Nc2ccccc2)nnc1-c1ccoc1C | -1 | -1 | 4 | -1 | 30
CCOC(=O)c1c(-c2ccccc2)oc2ccc(OCC(O)CN(C)C)cc12 (configuration not stated) | -11 | -8 | 15 | 0 | 94*
COc1ccc(C2=CSC3=NNC4(CCCCC4)NN23)cc1 | 0 | -11 | · | 12 | 112*
COC(=O)C1CCN(C2CN(Cc3ccc(C)cc3)S(=O)(=O)C2)CC1 (configuration not stated) | -7 | -5 | · | · | ·
O=C(CSc1nc2ccc([N+](=O)[O-])cc2[nH]1)NC1CCCC1 | -2 | 25 | 3 | -9 | -2
O=Cc1ccc(OCCN2CCCC2=O)cc1 | 15 | -2 | 15 | 5 | 21
O=C(Nc1ccccc1F)c1ccc2ncsc2c1 | -7 | -1 | -17 | 4 | 105*
Cc1cc(C)cc(N2CC(C(=O)Nc3cc(C)on3)CC2=O)c1 (configuration not stated) | -3 | -2 | 341* | -6 | -2
Cc1csc2ncnc(NCCc3ccccn3)c12 | -6 | 3 | 11 | 1 | 98*
Cc1cc(C(=O)OCC(=O)c2ccc3c(c2)OCCO3)c(C)o1 | -12 | 7 | -11 | -7 | -13
CCOC(=O)c1sc(NC(=O)c2cc(-c3ccccc3)nc3ccccc23)c(C#N)c1C | 39* | 33 | -20 | -4 | 3

Assay outcomes as filed in PubChem.
